# In PMC7862700, “An all-to-all approach to the identification of sequence-specific readers for epigenetic DNA modifications on cytosine”:
# Assays:
# Assay in all cases: DAPPL (digital affinity profiling via proximity ligation, sequencing); 10 mM Tris-HCl pH 7.5, 50 mM NaCl, 1 mM DTT, 4% glycerol, room temperature, 30 min; GST-TFs on glutathione beads, 16-mer random dsDNA library, 0.1% formaldehyde crosslink after washing; high values mean tight binding
# [1] = molecular target: T1, FEV (Homo sapiens, UniProt Q99581 1-238); conditions: protein: recombinant; tags: N-terminal GST; dsDNA, one strand shown
# T1 sequence: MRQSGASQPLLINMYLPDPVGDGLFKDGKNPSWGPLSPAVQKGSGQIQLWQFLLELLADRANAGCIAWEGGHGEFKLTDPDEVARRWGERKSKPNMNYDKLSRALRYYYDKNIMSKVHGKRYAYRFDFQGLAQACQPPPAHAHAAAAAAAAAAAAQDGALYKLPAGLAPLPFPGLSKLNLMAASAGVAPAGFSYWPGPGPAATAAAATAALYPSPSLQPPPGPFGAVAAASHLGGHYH
# In short: (§1)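 Pools of DNA-barcoded human transcription factors, expressed in yeast as GST fusions on glutathione beads and combined with a tag-only sample, were incubated with 200 nmole of a 16-mer random double-stranded DNA library. Incubation took 30 min at room temperature in Tris/NaCl/DTT/glycerol buffer and was followed by washing, 0.1% formaldehyde crosslinking, proximity ligation (BsaI/T4 ligase, 1 h, 37 °C), PCR amplification and sequencing on an Illumina NextSeq500. Binding signal is the ratio of a hexamer's read frequency for a factor to its frequency for the tag-only sample.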
# [2] = molecular target: ETV5 (Homo sapiens, UniProt P41161 1-510); conditions: protein: recombinant; tags: N-terminal GST; dsDNA, one strand shown
# ETV5, sequence (P41161 whole entry): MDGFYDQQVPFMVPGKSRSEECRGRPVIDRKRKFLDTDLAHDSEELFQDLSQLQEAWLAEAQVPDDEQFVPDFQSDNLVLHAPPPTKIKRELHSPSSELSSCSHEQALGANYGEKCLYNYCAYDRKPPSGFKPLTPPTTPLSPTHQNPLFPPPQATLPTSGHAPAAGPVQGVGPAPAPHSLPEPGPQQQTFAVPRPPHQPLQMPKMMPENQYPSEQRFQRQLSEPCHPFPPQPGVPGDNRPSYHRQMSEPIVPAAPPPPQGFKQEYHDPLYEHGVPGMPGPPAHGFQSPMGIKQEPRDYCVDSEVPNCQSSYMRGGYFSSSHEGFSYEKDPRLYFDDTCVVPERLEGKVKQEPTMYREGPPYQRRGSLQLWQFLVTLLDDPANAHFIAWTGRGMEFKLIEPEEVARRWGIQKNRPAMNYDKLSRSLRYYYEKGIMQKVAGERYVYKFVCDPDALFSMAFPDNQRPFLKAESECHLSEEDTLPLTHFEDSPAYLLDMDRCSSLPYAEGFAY
# In short: as §1
# [3] = molecular target: HSF1 (Homo sapiens, UniProt Q00613 1-529); conditions: protein: recombinant; tags: N-terminal GST; chain copies: 3; dsDNA, one strand shown
# HSF1, sequence (Q00613 whole entry): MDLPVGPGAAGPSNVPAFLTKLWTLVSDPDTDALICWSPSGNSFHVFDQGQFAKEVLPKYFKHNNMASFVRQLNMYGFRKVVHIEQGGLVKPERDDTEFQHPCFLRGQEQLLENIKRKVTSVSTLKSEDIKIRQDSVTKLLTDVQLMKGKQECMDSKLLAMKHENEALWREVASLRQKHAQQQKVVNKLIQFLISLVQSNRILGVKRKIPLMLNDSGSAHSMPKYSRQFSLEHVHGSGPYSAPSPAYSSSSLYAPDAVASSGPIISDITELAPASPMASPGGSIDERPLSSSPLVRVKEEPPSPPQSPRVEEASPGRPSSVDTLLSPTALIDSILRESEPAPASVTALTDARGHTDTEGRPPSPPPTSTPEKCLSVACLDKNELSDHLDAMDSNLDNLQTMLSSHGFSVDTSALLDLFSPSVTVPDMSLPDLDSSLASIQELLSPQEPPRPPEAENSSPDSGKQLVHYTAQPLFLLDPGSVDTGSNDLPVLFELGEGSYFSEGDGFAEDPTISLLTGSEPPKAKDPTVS
# In short: as §1
# [4] = molecular target: T2, SPIC (Homo sapiens, UniProt Q8N5J4 1-248); conditions: protein: recombinant; tags: N-terminal GST; dsDNA, one strand shown
# T2 sequence: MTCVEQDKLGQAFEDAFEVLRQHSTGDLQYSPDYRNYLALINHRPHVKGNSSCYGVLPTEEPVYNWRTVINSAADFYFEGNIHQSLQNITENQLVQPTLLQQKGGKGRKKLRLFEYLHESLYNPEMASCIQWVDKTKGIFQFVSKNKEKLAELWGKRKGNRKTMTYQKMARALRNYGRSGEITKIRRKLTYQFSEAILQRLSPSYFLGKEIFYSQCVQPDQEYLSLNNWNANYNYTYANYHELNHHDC
# In short: as §1
# [5] = molecular target: ELF4 (Homo sapiens, UniProt Q99607 1-663); conditions: protein: recombinant; tags: N-terminal GST; dsDNA, one strand shown
# ELF4, sequence (Q99607 whole entry): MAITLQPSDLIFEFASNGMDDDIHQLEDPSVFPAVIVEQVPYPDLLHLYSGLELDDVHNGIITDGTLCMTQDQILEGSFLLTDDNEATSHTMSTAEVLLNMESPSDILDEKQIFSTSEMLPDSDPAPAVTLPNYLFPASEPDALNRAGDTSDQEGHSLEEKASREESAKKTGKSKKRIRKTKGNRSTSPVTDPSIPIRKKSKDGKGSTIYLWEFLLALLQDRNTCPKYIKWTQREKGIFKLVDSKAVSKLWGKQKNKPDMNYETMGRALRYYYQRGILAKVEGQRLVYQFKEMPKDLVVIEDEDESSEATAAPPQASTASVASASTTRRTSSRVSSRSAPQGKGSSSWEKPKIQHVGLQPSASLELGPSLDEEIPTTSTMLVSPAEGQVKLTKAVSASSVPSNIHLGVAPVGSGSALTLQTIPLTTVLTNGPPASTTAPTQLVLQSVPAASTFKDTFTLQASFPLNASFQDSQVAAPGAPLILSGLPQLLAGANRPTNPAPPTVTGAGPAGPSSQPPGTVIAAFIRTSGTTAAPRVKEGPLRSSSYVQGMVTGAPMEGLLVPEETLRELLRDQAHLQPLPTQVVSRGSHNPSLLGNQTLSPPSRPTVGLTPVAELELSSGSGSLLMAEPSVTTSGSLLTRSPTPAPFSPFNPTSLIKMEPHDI
# In short: as §1
# [6] = molecular target: T3, ELK4 (Homo sapiens, UniProt P28324-2 1-405); conditions: protein: recombinant; tags: N-terminal GST; dsDNA, one strand shown
# T3 sequence: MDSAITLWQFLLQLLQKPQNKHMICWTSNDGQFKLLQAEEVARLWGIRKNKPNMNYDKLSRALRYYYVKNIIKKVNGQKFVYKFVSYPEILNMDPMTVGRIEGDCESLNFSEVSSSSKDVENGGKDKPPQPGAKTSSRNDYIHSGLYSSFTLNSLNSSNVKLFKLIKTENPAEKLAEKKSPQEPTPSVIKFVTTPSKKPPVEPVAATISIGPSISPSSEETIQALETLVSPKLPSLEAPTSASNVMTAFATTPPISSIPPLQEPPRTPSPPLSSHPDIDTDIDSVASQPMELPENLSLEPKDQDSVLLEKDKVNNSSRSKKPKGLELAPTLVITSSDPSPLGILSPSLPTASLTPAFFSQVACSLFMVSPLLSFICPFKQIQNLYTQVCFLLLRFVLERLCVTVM
# In short: as §1
# [7] = molecular target: T4, ETV2 (Homo sapiens, UniProt O00321 1-342); conditions: protein: recombinant; tags: N-terminal GST; dsDNA, one strand shown
# T4 sequence: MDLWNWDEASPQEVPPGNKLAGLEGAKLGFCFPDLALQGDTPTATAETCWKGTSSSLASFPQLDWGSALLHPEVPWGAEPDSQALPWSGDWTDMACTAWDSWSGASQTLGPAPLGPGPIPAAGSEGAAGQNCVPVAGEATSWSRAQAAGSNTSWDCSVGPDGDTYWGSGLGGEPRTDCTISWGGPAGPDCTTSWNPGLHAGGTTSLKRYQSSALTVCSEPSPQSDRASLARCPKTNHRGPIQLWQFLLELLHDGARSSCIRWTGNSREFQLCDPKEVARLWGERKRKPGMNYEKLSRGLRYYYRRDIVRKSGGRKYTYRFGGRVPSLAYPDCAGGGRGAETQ
# In short: as §1
# [8] = molecular target: T5, ELF3 (Homo sapiens, UniProt P78545 1-371); conditions: protein: recombinant; tags: N-terminal GST; dsDNA, one strand shown
# T5 sequence: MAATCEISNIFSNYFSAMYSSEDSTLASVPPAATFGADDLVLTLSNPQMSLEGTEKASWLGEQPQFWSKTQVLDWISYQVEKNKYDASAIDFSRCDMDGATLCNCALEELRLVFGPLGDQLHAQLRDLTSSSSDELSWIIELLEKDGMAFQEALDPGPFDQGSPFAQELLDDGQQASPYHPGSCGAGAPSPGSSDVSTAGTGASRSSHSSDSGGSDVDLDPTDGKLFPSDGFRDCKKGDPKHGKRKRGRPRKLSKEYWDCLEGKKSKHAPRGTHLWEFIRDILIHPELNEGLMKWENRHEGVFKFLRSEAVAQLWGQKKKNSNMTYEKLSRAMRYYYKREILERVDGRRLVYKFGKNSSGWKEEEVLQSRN
# In short: as §1
# [9] = molecular target: CRX (Homo sapiens, UniProt O43186 1-299); conditions: protein: recombinant; tags: N-terminal GST; dsDNA, one strand shown
# CRX, sequence (O43186 whole entry): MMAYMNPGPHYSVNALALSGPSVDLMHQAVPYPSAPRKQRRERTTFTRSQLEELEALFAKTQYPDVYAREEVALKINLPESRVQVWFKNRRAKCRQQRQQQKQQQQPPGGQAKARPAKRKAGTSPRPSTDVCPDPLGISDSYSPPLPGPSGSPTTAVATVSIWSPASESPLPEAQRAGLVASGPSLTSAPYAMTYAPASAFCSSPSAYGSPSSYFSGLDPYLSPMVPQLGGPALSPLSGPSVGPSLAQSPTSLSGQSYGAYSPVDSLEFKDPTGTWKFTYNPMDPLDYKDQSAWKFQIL
# In short: as §1
# [10] = molecular target: ETV1 (Homo sapiens, UniProt P50549 1-477); conditions: protein: recombinant; tags: N-terminal GST; dsDNA, one strand shown
# ETV1, sequence (P50549 whole entry): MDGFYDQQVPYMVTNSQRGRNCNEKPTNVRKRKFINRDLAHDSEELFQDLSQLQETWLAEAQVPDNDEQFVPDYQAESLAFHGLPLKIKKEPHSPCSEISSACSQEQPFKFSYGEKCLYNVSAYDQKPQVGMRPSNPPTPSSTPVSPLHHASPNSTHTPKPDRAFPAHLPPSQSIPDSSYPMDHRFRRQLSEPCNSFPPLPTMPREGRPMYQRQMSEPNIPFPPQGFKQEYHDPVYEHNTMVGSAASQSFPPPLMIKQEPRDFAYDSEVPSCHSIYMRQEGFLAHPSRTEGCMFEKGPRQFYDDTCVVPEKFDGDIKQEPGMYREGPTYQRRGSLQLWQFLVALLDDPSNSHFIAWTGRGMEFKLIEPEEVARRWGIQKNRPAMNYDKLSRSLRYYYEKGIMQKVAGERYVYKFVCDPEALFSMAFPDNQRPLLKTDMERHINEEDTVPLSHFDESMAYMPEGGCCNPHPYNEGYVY
# In short: as §1
# [11] = molecular target: T6, ERF (Homo sapiens, UniProt P50548 1-548); conditions: protein: recombinant; tags: N-terminal GST; dsDNA, one strand shown
# T6 sequence: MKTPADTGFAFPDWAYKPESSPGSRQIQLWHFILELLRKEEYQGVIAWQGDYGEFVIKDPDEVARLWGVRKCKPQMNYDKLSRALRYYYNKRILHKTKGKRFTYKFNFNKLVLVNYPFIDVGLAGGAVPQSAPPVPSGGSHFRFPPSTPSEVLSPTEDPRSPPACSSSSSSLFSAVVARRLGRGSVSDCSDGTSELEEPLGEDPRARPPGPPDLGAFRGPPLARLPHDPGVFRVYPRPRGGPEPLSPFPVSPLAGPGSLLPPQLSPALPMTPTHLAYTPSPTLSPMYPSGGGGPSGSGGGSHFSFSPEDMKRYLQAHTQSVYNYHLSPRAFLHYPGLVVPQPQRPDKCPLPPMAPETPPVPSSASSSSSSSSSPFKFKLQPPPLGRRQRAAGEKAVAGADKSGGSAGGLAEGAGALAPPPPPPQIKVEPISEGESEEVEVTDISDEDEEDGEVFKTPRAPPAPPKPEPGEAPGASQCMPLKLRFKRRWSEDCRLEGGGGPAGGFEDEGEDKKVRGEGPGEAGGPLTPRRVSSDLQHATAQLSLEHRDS
# In short: as §1
# [12] = molecular target: T7, ETV3L (Homo sapiens, UniProt Q6ZN32 1-361); conditions: protein: recombinant; tags: N-terminal GST; dsDNA, one strand shown
# T7 sequence: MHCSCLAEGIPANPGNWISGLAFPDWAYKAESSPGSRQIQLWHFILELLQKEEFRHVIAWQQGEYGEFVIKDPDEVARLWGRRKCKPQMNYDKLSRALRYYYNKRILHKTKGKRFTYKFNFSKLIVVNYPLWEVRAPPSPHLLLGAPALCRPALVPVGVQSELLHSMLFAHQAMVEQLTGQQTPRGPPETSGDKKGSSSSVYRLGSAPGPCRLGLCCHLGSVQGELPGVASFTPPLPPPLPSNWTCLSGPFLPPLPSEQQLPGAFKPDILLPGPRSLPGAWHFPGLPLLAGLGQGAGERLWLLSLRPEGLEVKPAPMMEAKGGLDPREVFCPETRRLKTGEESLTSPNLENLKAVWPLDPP
# In short: as §1
# [13] = molecular target: T8, ETS2 (Homo sapiens, UniProt P15036 1-469); conditions: protein: recombinant; tags: N-terminal GST; dsDNA, one strand shown
# T8 sequence: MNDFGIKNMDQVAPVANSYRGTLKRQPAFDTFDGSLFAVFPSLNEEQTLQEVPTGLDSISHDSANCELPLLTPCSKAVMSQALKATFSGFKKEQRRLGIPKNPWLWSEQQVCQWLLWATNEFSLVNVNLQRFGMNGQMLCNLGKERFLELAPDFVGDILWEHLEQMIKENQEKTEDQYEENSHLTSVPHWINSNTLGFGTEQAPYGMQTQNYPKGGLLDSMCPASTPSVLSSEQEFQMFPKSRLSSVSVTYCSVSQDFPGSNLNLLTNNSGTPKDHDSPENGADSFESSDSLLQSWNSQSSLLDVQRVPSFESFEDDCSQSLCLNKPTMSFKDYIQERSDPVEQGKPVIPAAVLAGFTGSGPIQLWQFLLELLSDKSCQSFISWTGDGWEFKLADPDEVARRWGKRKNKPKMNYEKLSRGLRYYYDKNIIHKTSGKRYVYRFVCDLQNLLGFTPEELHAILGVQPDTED
# In short: as §1
# [14] = molecular target: T9, SPDEF (Homo sapiens, UniProt O95238 1-335); conditions: protein: recombinant; tags: N-terminal GST; dsDNA, one strand shown
# T9 sequence: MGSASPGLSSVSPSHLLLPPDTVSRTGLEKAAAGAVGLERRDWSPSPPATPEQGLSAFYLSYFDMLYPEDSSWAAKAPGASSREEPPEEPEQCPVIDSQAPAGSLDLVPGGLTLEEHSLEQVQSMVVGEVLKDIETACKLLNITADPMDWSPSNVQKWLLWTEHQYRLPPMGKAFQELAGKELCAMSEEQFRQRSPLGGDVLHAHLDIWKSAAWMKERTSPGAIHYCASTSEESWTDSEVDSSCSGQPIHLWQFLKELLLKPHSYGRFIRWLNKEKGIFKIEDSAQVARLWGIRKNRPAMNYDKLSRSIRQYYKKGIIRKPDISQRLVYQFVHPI
# In short: as §1
# [15] = molecular target: T10, ETV7 (Homo sapiens, UniProt Q9Y603 1-341); conditions: protein: recombinant; tags: N-terminal GST; dsDNA, one strand shown
# T10 sequence: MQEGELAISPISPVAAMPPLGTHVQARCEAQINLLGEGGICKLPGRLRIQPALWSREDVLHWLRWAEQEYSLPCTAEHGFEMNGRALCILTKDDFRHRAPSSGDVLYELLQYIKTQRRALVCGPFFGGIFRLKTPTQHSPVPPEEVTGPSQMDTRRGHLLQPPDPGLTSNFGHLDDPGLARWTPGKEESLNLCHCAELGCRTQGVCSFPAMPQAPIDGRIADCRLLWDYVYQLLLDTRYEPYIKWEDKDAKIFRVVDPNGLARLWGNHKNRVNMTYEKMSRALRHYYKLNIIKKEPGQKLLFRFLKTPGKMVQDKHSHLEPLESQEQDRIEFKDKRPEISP
# In short: as §1
# [16] = molecular target: T11, ELF5 (Homo sapiens, UniProt Q9UKW6-2 1-255); conditions: protein: recombinant; tags: N-terminal GST; dsDNA, one strand shown
# T11 sequence: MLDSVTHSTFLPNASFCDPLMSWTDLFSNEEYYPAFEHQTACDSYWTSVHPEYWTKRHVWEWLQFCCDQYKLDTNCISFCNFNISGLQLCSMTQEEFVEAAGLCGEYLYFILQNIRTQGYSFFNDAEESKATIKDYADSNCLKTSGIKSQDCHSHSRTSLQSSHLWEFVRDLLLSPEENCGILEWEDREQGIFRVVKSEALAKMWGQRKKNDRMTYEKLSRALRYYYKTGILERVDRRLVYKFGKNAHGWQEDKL
# In short: as §1
# [17] = molecular target: T12, ETV3 (Homo sapiens, UniProt P41162-2 1-143); conditions: protein: recombinant; tags: N-terminal GST; dsDNA, one strand shown
# T12 sequence: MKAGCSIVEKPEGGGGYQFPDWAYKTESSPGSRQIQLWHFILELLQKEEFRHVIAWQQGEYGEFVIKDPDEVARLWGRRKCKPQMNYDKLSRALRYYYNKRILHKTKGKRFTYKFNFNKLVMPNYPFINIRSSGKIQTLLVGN
# In short: as §1
# [18] = molecular target: ETV6 (Homo sapiens, UniProt P41212 1-452); conditions: protein: recombinant; tags: N-terminal GST; dsDNA, one strand shown
# ETV6, sequence (P41212 whole entry): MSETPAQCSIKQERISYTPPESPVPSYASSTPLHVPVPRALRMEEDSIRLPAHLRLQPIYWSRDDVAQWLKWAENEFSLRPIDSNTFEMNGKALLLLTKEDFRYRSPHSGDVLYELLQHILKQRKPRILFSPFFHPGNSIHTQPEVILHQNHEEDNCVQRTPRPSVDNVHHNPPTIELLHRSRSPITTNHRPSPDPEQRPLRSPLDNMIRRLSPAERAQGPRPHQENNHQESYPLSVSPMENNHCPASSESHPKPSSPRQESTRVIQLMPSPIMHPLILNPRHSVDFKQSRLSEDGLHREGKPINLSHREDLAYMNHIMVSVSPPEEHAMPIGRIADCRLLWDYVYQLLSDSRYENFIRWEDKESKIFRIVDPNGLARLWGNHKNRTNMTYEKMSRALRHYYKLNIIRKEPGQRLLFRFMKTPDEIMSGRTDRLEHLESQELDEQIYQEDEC
# In short: as §1
sequence,measurement,setting,value
TTTTGT,binding signal,[1],"1.33 fold enrichment (6-mer frequency, TF over GST control)"
same,binding signal,[2],"1.31 fold enrichment (6-mer frequency, TF over GST control)"
same,binding signal,[3],"1.27 fold enrichment (6-mer frequency, TF over GST control)"
same,binding signal,[4],"1.2 fold enrichment (6-mer frequency, TF over GST control)"
same,binding signal,[5],"1.41 fold enrichment (6-mer frequency, TF over GST control)"
same,binding signal,[6],"1.36 fold enrichment (6-mer frequency, TF over GST control)"
same,binding signal,[7],"1.28 fold enrichment (6-mer frequency, TF over GST control)"
same,binding signal,[8],"1.43 fold enrichment (6-mer frequency, TF over GST control)"
same,binding signal,[9],"1.42 fold enrichment (6-mer frequency, TF over GST control)"
same,binding signal,[10],"1.32 fold enrichment (6-mer frequency, TF over GST control)"
same,binding signal,[11],"1.33 fold enrichment (6-mer frequency, TF over GST control)"
same,binding signal,[12],"1.34 fold enrichment (6-mer frequency, TF over GST control)"
same,binding signal,[13],"1.29 fold enrichment (6-mer frequency, TF over GST control)"
same,binding signal,[14],"1.35 fold enrichment (6-mer frequency, TF over GST control)"
same,binding signal,[15],"1.22 fold enrichment (6-mer frequency, TF over GST control)"
same,binding signal,[16],"1.33 fold enrichment (6-mer frequency, TF over GST control)"
same,binding signal,[17],"1.34 fold enrichment (6-mer frequency, TF over GST control)"
same,binding signal,[18],"1.24 fold enrichment (6-mer frequency, TF over GST control)"
